# Screens (PubChem)
# RECQ1 helicase – blocks DNA unwinding by human RECQ1; Potency, µM (titrated, usually from 57.3 µM), most hits filed as inhibitors; 240,000 tested, 0.54% active; P46063; RECQ1 DNA unwinding, red fluorescence kinetic read; note: nearly all actives have a fitted effect of over 30% in size
# Target sequence (P46063 whole entry, looked up): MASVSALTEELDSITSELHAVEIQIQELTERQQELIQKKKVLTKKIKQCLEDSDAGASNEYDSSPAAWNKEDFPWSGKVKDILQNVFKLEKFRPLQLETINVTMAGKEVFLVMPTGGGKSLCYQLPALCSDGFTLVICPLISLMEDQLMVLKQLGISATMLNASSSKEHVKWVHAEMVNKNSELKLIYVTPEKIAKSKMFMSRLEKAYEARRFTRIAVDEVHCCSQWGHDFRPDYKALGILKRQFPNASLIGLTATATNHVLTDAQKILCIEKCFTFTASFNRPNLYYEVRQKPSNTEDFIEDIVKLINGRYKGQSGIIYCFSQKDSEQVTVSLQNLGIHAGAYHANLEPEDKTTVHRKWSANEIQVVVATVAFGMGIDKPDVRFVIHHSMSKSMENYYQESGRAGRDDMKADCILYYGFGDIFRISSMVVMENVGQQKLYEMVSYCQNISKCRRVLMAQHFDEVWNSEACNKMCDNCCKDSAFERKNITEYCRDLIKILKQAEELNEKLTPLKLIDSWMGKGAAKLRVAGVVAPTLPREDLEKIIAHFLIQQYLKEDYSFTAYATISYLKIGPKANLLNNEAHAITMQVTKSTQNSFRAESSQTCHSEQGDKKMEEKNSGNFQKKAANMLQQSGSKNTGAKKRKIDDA
#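 RECQ1T1 50 nM; forked duplex (20 bp + 30-nt ss tails) 200 nM, ATP 2 mM final; pH 8.0, 2 mM MgCl2, 2.5 ug/ml poly(dI-dC); 15 min compound preincubation; discontinuous kinetic read over 2 h at RT.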
# APE1 inh – inhibitors of human APE1 endonuclease; Potency, µM (titrated, usually from 65.8 µM), actives largely listed as inhibitors; AID 2517; 350,000 tested, 0.35% active; recombinant APE1, TAMRA/BHQ-2 abasic DNA cleavage fluorescence; note: nearly all actives have a fitted effect of over 55% in size
#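 Step 1: APE1 (0.75 nM) with compound, 15 min RT. Step 2: add 50 nM fluorophore/quencher THF duplex. Step 3: three fluorescence reads 60 s apart (525/598 nm); read 3 minus read 1 = reaction progress.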
# FEN1 inh – human FEN1 inhibition; Recombinant FEN1 flap cleavage, fluorescence, 15 min; Potency, µM (highest dose often 114 µM), most hits filed as inhibitors; 390,000 tested, 0.35% active; note: nearly all actives have a fitted effect of over 65% in size
#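 Quantitative HTS format: each compound was titrated, incubated with 10 nM nuclease for 15 min at room temperature, then challenged with flap substrate at 50 nM final. Signal change over 15 min gave concentration–effect curves.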
# PI5P4Ka inh – inhibitors of human PI5P4K alpha. 330,000 tested, 1.2% active. PI5P4Kalpha enzyme, ADP-Glo luminescence, 60 min; active compounds read low. P48426. AID 652105. max response, %; active = max response of -50% or lower; inconclusive = between -30% and -50%; inactive = -30% or higher; note: value at the top dose of about 77 µM
#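 PI5P4Kalpha ADP-Glo assay; 5 microM ATP final; 60 min RT reaction; HEPES pH 7.4/EGTA/CHAPS, 5% DMSO; controls lacking substrate or enzyme; luminescent end-point.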
# KAT2A inh – blocks human GCN5L2 histone acetyltransferase | Q92830 | GCN5L2 HAT assay, ThioGlo1 CoA-SH fluorescence | Potency, µM (series often up to 58.9 µM), hits mostly inhibitors | 390,000 tested, 0.21% active | AID 504327
#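 Enzyme at 20nM final was mixed with library compounds for 15 min at room temperature. Peptide H3(1-25) at 75uM, acetyl-CoA at 70uM and ThioGlo1 at 50uM were then added. Plates were read immediately and after 20 min (Ex340nm/Em540nm).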
# BLM inh – blocks DNA unwinding by human BLM helicase | P54132 | AID 2528 | recombinant BLM DNA unwinding, fluorescence dequenching | Potency, µM (doses to about 56.1 µM), actives largely listed as inhibitors | 350,000 tested, 0.2% active; note: nearly all actives have a fitted effect of over 35% in size
# A number is an active result; 0 = inactive; ? = inconclusive; - = not tested or not shown; ! = not confirmed by another sample; [ ] = another dose, or the depositor's remark. This is a sample that favours compounds with a hit; in the whole collection about 1.5% have one here. Unless noted, calls come from the whole dose curve; as a rule, active = well fitted curve in the direction sought with a large enough effect; inconclusive = small, poorly fitted or top-dose-only effect, or another doubt; inactive = no such curve, though single readings can be large; an effect the other way counts as inactive or inconclusive.
SMILES,RECQ1 helicase,APE1 inh,FEN1 inh,PI5P4Ka inh,KAT2A inh,BLM inh
CC(=O)c1ccc(Sc2ccccc2N)c([N+](=O)[O-])c1,0,0,0,0,0,0
COc1ccc2c(c1OC)C(=O)OC2c1ccc(O)cc1 (stereo not drawn),-,-,0,-,-,-
NC(C(=O)O)(c1ccc(P(=O)(O)O)cc1)C1CC1 (stereo not drawn),0,0,-,-,0,-
COc1cc(/C=C2/C(=N)N3C(c4ccccc4)=CSC3=NC2=O)ccc1OCC(=O)O,0,0,?,-52,0,0
CC(C)(C)n1ncc2c(=O)n(Cc3ccc(SC(=O)O)cc3Cl)cnc21,-,0,0,-,-,-
CN(C)c1ccc(-c2nnc(SCC(=O)NCc3ccco3)n2C)cc1,-,-,0,-,-,-
O=C1CCCC(O)=C1N=Nc1c(Cl)cc(Cl)cc1Cl,25µM,?,0,0,0,0
CCN(CC)CCn1c2ccccc2c2nc3ccccc3nc21,-,0,25.1µM,0,0,0
NC1=C(Br)C(=O)c2ncccc2C1=O,-,-,0,0,-,-
COC(=O)N1C2CC3(C)C=C(C)OC1(C)C3c1ccccc12 (stereo not drawn),0[11.5 µM],0[12.4 µM],-,-,-,0[12.4 µM]
CCCCCCCCc1ccc(-c2ccc(C(=O)O)cc2)cc1,0,0,-,-,20µM,0
CC(C)(C)C1=CC(=Nc2ccccc2N)C=C(C(C)(C)C)C1=O,0,0,0,0,0,0
C[C@H]1[C@H](C)CC[C@]2(C=O)CC[C@]3(C)C(=CC[C@@H]4[C@@]5(C)C[C@@H](O)[C@H](O)[C@@](C)(CO)[C@@H]5CC[C@]43C)[C@H]12,0,0,-,-,0,0
COCCNC(=O)c1ccc(-n2c(-c3ccccc3)cc3c2CCCCC3)cc1,-,-,0,-,0,0
COc1ccccc1NC(=O)CSc1oc(-c2ccccc2)nc1S(=O)(=O)c1ccccc1,-,-,0,-,0,0
Cc1cc(I)ccc1Nc1c(C(=O)NOCC2CC2)cc(F)c(F)c1F,0,0,-,-,0,0
COc1cc2oc(=O)cc(-c3ccc(-c4sccc4C=O)cc3)c2c(OC)c1OC,0,0,-,-,0,0
NC(=S)NN=Cc1nccc2ccccc12,-,-,0,0,-,-
COC(=O)/C=C/c1ccc2c(c1)S(=O)(=O)N(C1CCCC1)[C@H]2CC(=O)OC,-,-,0,-,-,-
CCOc1ccccc1/C=C\c1nc(O)c([N+](=O)[O-])c(=O)[nH]1,-,0,0,?,0,0
COc1cc(N=c2ssnc2Cl)c(OC)cc1Cl,0,0,?,-68,11µM,0
COc1cc(-c2cc(NC=O)c3ncc(-c4ccc(F)cc4)n3c2)cc(OC)c1OC,-,-,-,0,-,-
O=S(=O)(c1ccc2ncccc2c1)N1CCN(c2nc(-c3cccs3)nc3ccccc23)CC1,-,-,0,-,-,-
COc1ccc(NC(=S)NNc2ccc(S(=O)(=O)Nc3ccccc3C(=O)O)cc2[N+](=O)[O-])cc1,0,0,?,-71,?,0
Cc1cc(=O)oc2c3c(cc(OCC(=O)N4CCC(C(=O)O)CC4)c12)OC(C)(C)CC3,-,0,0,0,18µM,0
SMILES,RECQ1 helicase,APE1 inh,FEN1 inh,PI5P4Ka inh,KAT2A inh,BLM inh
CCCCCCCCCCCCCCCCn1cc[n+](Cc2ccccc2)c1C,0,?,-,-,8.91µM,?
CC(C)NS(=O)(=O)c1ccc2[nH]c3nc(SCC(=O)Nc4ccc(F)c(F)c4)nnc3c2c1,-,-,0,-,-,-
O=C(N=Nc1c(O)[nH]c2ccc([N+](=O)[O-])cc12)c1cc(-c2ccccc2Cl)nc2ccccc12,0,0,0,?,0,3.98µM
Fc1ccc(C2CC(c3ccco3)=NN2c2ccccc2)cc1 (stereo not drawn),0,0,0,0,0,0
CC1=CC2=NC(=O)/C(=C\c3cc(C)n(-c4ccccc4F)c3C)C(=N)N2O1,0,0,0,0,0,0
Cc1ccc(Nc2c(-c3ccccc3O)nc3cc(C)ccn23)cc1,-,-,0,-,25.1µM,0
O=C(O)c1ccc(N=c2oc3cc(O)ccc3cc2C(=O)NCc2ccccc2)cc1,0,0,?,-78.2,0,0
COc1ccc(/C(C)=N/Nc2ccc(C(=O)O)cc2)cc1OC,0,0,0,0,0,0
CC[Si](CC)(CC)O[C@H]([C@@H](C)COCOC)[C@@H](C)COCc1ccc(OC)cc1,0,0,0,-,-,0
O=C1/C(=C\c2ccc(O)cc2)SC(=S)N1c1cccnc1,0,0,?,0,0,?
O=C(O)c1ccccc1/C=N/Nc1ccc(S(=O)(=O)N2CCCC2)cc1[N+](=O)[O-],0,0,0,0,0,0
Oc1ccc(N=Cc2ccc(O)c(O)c2)cc1,0,0,?,-79,0,28µM
CCN1CC2([N+](=O)[O-])C=CC(=O)C([N+](=O)[O-])(C1)C2CC(=O)c1ccccc1 (stereo not drawn),0,0,0,-52.9,0,0
CCCC(=O)NC1=C(Cl)C(=O)c2ccccc2C1=O,-,-,0,-58,-,-
Cn1c2ccccc2c(=O)c2c(=O)n(C3CCCCC3)c(-c3cccs3)nc21,0,0,56.2µM,-,0,0
OC[C@H]1OC(O)(CN2CCOCC2)[C@H](O)[C@@H]1O (stereo partly drawn),0,0,-,-,0,0
CC(C)(C)c1ccc(C(=O)C[n+]2cc(Br)cc(Br)c2)cc1,-,-,0,-,-,-
CC/C(=C/c1ccccc1OC)c1cc(-c2ccccc2)cc2oc3ccccc3c12,-,-,0,-,-,-
CCc1nnc(N/N=C/c2cc(Br)c(O)cc2O)n1N,-,0,0,-69,0,0
O=c1cc(-c2ccc(O)c(O)c2)oc2ccc3ccccc3c12,-,0.423µM,?,0,0,-
CCOc1ccc(Nc2nc(NCC3CCCO3)c3ccccc3n2)cc1 (stereo not drawn),?,0,0,0,0,28µM
CSc1nc(NCCN(C)C)c2sc3nc(-c4ccco4)c4c(c3c2n1)CCC4,-,-,?,0,-,-
CCOC(=O)c1sc(=S)n(-c2ccccc2)c1C,0,0,0,0,0,0
C=CCn1c(SCC(=O)Nc2ccccc2-c2ccccc2)nc2cc(C(=O)O)ccc2c1=O,0,0,0,-55,0,0
CC(=O)NC(c1ccccc1)c1cc(Cl)c2cccnc2c1O (stereo not drawn),-,0,?,0,0,0
SMILES,RECQ1 helicase,APE1 inh,FEN1 inh,PI5P4Ka inh,KAT2A inh,BLM inh
Nc1ccc2nc3c(=O)n(CCc4ccccc4)c(=O)[nH]c3nc2c1,0,0,?,-63,0,0
O=C1C=CC(=O)N1CCCCCCCCCCN1C(=O)C=CC1=O,-,-,0,-51,-,-
Cc1ccc(CNC(=O)c2nc(-c3ccc(Cl)cc3)n3c2CCCCC3)cc1,-,-,0,-,0,0
CS(=O)(=O)c1ccc2nc(NC(=O)c3ccccc3)sc2c1,-,0,0,0,0,0
O=[N+]([O-])c1ccc2c(c1N1CCCCC1)=NC1(CCCCC1)[N+]=2[O-],0,0,0,-52.7,0,0
Cc1ccc(NC(=O)c2cc(N3C(=O)C=CC3=O)ccc2Cl)cc1C,0,0,0,-76,0,0
O=C(Nc1ccccc1)N(Cc1cccs1)c1ccc(F)cc1,-,-,0,-,0,0
COc1ccc(-c2cc3ccc(O)c(CN4CCC(C)CC4)c3oc2=O)cc1,-,-,0,-,28µM,0
